# RAM inhibit: inhibitors of the yeast RAM network, primary screen, dse1pr::URA3 reporter, 5-FOA selection. S. cerevisiae dse1pr::URA3 reporter, 5-FOA growth OD615, 2 d; analog-sensitive cbk1-as2 kinase mutant strain. inhibition, % at 50 µM. 1.8% of 190,000 active. AID 868, 2007;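 active = inhibition above a set limit, 3 SD over mean compound inhibition, cut at about 8.4% in these data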;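 note: 0% = DMSO-only wells with no growth and 100% = 10 µM 1-NA-PP1 full growth; inhibition rescues growth on 5-FOA so higher OD means more RAM inhibition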
# SKN-1 inh: suppressors of acrylamide-induced Pgst-4::GFP reporter in worms, primary screen, SKN-1 inhibitor project, whole organism, uHTS, GFP/RFP fluorescence ratio, strain VP596 | C. elegans VP596 Pgst-4::GFP/RFP ratio, 24 h | inhibition, % at 21.8 µM | 0.49% of 360,000 active;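 active = interference check ratio from 0.5 to 1.5 plus GFP to RFP signal ratio inhibition reaching or exceeding a fixed threshold, cut at about 30% in these data, passing the limit was not always enough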
# EP2 antag: human EP2 receptor antagonists, primary screen, TR-FRET cAMP, C6 glioma cells; Prostaglandin E2 receptor EP2 subtype (Homo sapiens), P43116; C6 glioma cells expressing human EP2; cells stimulated with saturating PGE2; inhibition, % at 25 µM; 0.52% of 260,000 active;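 active = percent inhibition above 40 after rounding to a whole number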;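 note: rat C6 glioma host cells with rolipram phosphodiesterase inhibitor present; the protocol text gives 20 µM as final concentration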
# Target sequence (P43116 whole entry, looked up): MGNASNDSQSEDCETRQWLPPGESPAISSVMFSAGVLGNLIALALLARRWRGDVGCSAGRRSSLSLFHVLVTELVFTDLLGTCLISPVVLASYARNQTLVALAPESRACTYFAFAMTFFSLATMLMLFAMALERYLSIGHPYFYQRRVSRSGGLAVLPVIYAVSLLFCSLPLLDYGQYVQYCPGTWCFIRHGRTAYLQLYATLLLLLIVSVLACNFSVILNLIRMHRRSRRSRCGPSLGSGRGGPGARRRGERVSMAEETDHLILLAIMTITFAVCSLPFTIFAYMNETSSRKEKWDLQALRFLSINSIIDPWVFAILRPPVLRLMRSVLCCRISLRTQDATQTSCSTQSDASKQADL
# Rev-erbA mod: modulators of Rev-erb alpha DNA binding, primary screen, biochemical, FITC-DNA, fluorescence polarization, uHTS. Nuclear receptor subfamily 1 group D member 1 (Homo sapiens), P20393. Rev-erbα–FITC-DNA binding, 90 min. activity, % at 10 µM. 0.79% of 370,000 active. AID 1259318, 2017;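 active = activity above about 14%, limit read from the data; passing the limit was not always enough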;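 note: 0% = DMSO wells with 35 nM protein and 100% = DMSO wells with 750 nM protein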
# PG9 Ab binder: binders of HIV-1 gp120 antibody PG9, primary screen, biochemical, TR-FRET; TR-FRET gp120-PG9 antibody binding; inhibition, % at 6.7 µM; 0.43% of 360,000 active; AID 624416, 2012; in the data active = inhibition above about 8.5%
# EP2 mod: EP2 receptor modulators, cAMP readout, primary screen, cell-based, HTRF cAMP, PGE2 stimulation. Prostaglandin E2 receptor EP2 subtype (Homo sapiens), P43116. EP2-expressing cells, cAMP HTRF FRET, PGE2 co-stimulation. induction, % at 25 µM. 0.83% of 260,000 active;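 active = compounds whose cAMP rise, as percent of the full-agonist control response, exceeds 60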;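 note: rat C6 glioma line stably carrying human EP2 under a CMV promoter; the protocol text gives 20 µM as final concentration; 100% = response of wells given 1 µM PGE2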
# Rev-erbA confirm: modulators of Rev-erb alpha DNA binding, confirmation, biochemical, FITC-DNA, fluorescence polarization, single point; AID 1259319, 2017; activation, % at 25 µM; 61% of 3,000 active; 90 min; shares compounds with Rev-erbA mod;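 active = activation at or above a set limit, or at least 3 SD above the negative control mean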;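 note: 0% = 35 nM protein with DMSO and 100% = 750 nM protein high control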
# RORg counter: modulation of RORgamma DNA binding, dose response, counter-screen for Rev-erb alpha modulator project, biochemical, fluorescence polarization, FITC-DNA | shares compounds with Rev-erbA mod | purified RORgamma protein-FITC-DNA binding | IC50, µM | 8% of 910 active;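 active = Compounds whose fitted half-maximal concentration for disrupting protein-DNA binding is below 10 micromolar; the record names Rev-erb in its text, so the target is in doubt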
# Active calls of the source: *; i = inactive; / = no result shown. Only some compounds are listed: those with a hit (about 2.9% of all), similar ones and a draw of the others.
SMILES,RAM inhibit,SKN-1 inh,EP2 antag,Rev-erbA mod,PG9 Ab binder,EP2 mod,Rev-erbA confirm,others
COc1cc(/C=C/c2ccc3c([N+](=O)[O-])cccc3n2)ccc1OCC(=O)O,/,-8,2,0,-2,44,/,
CCOC(=O)c1sc(=NC(=O)c2ccc(S(=O)(=O)N(C)c3ccccc3)cc2)n(C)c1C,8,-16,7,37*,-1,26,29*,
CCOC(=O)c1c(C)[nH]c(C(=O)Cn2nnc(-c3ccccc3Cl)n2)c1C,4,-3,21,9,-1,10,/,
Cc1cccc(C(=O)Nc2ccc(NC(=O)c3ccco3)c(C)c2)c1,/,/,8,/,/,-5,/,
CCC(CN1CCOCC1)NC(=O)Cc1coc2c(C)c(C)ccc12 (stereo not drawn),/,/,4,/,/,-29,/,
COn1c(SCC(N)=O)nc2ccccc2c1=O,1,2,3,-5,3,15,/,
CCCCn1c(=O)[nH]c2c(oc3ccccc32)c1=O,/,3,/,8,0,/,/,
Cc1ccc2nc(-c3cccnc3SCC(=O)N3c4ccccc4CC3C)[nH]c2c1 (stereo not drawn),7,9,9,33*,-1,-35,20*,
COc1ccc(C(=O)/C(C#N)=N/Nc2ccc([N+](=O)[O-])cc2)cc1,2,8,13,44*,1,-5,36*,RORg counter=>40
CC1CCC(NC(=O)C2CCN(S(=O)(=O)c3ccc(Cl)cc3)CC2)CC1 (stereo not drawn),/,/,6,/,/,-16,/,
Cn1c(N2CCC(C(=O)NCCCn3ccnc3)CC2)nc2ccccc21,/,/,/,/,/,5,/,
CC(=O)c1sc(N2CCOCC2)nc1-c1ccccc1,2,10,30,3,-2,-9,/,
CC(C)CCN1C(=O)c2cccc3c(N)ccc(c23)C1=O,/,-98,/,139*,1,/,132*,RORg counter=i
O=C(NCc1cccc(F)c1)c1cccc2c1C(=O)c1ccc(N3CCOCC3)cc1S2(=O)=O,/,6,/,118*,-3,/,87*,RORg counter=>40
COc1ccc(-c2ccc(=O)n(CC3CCN(C(=O)c4cccs4)CC3)n2)cc1OC,/,/,/,/,/,22,/,
COc1ccc2cc1Oc1ccc(cc1)CC1c3c(cc(OC)c4c3Oc3cc5c(cc3O4)CCNC5C2)CCN1C (stereo not drawn),/,15,14,/,/,-13,/,
CCOC(=O)c1sc2nc(NC(=O)COc3ccccc3)sc2c1C,5,10,16,23*,0,30,14*,
COC(=O)c1sccc1NC(=O)C12CC3CC(CC(C3)C1)C2,/,-5,9,25*,0,/,22*,
COc1ccc(Cc2nc3ccccc3n2CC(=O)N/N=C/c2ccc(O)cc2)cc1OC,-2,5,2,-3,-2,14,/,
CCOC(=O)c1sc(=NC(=O)COc2ccccc2)n(C)c1C,3,18,7,-2,-1,14,/,
CCc1cc2cc3c(cc2nc1SCC(=O)Nc1nnc(C)s1)OCCO3,2,-4,25,60*,2,25,41*,RORg counter=>40
COC(=O)c1ccc(Cn2ccc3ccc(-c4ccc5ccn(C(=O)C6CCCCC6)c5c4)cc32)cc1,/,/,/,25*,/,/,34*,RORg counter=i
CCC(=O)Nc1cc(C(=O)OCC(=O)c2ccc(Cl)cc2Cl)ccc1C,2,7,3,1,-1,-9,/,
COc1ccc(-c2cc(-c3ccc(C)cc3)nc(SCc3nnc(-c4ccccc4)o3)c2C#N)cc1OC,6,1,11,80*,-2,-2,37*,RORg counter=>40

# Compound activity: PubChem, several laboratories
